Measured values published in PubChem BioAssay (EPA / NIEHS).
Active and inactive are the calls of the source. Rule for the calls: active = hit-call score of the fitted dose curve at least 0.9, where 1 is the maximum; inactive = score below 0.9.

Each compound was assayed against CCAAT/enhancer-binding protein beta (Homo sapiens) (UniProt P17676) (assay: ATG_C_EBP_CIS: Attagene CIS-FACTORIAL HepG2 Assay for human CCAAT/Enhancer Binding Protein (C/EBP) beta (AID 2282927)). Details: HepG2 Attagene cis-factorial transcription factor reporter; actives raise or lower the signal.
Protocol: ATG_CIS is a cell-based, multiplexed-readout assay that uses HepG2, a human liver cell line, with measurements taken at 24 hours after chemical dosing in a 24-well plate.ATG_C_EBP_CIS is one of 52 assay component(s) measured or calculated from the ATG_CIS assay. It is designed to make measurements of mRNA induction, a form of inducible reporter, as detected with fluorescence intensity signals by Reverse transcription polymerase chain reaction (RT-PCR) and Capillary electrophoresis technology.Data from the assay component ATG_C_EBP_CIS was analyzed into 1 assay endpoint. This assay endpoint, ATG_C_EBP_CIS, was analyzed with bidirectional fitting relative to DMSO as the negative control and baseline of activity. Using a type of inducible reporter, measures of mRNA for gain or loss-of-signal activity can be used to understand the reporter gene at the transcription factor-level as they relate to the gene CEBPB. Furthermore, this assay endpoint can be referred to as a primary readout, because this assay has produced multiple assay endpoints where this one serves a reporter gene function. To generalize the intended target to other relatable targets, this assay endpoint is annotated to the dna binding intended target family, where the subfamily is basic leucine zipper.
Human liver HepG2 cells are transiently transfected with multiple reporter transcription units (MRTUs) in 6-well plates using FuGene 6 reagent (Roche; 3 ml FuGene/1 mg DNA). The MRTU constructs are regulated by a cis-regulating element (promoter). […] A major difference between the CIS and TRANS system is that in CIS activities of endogenous TFs are measured, whereas the TRANS assay evaluates changes in activities of exogenous, chimeric NR-Gal4 proteins. […] At the end of 24 hour incubation, total RNA was isolated using TriZol reagent (Invitrogen). The isolated RNA is then reverse-transcribed using oligo(dT) primer and Mo-MLV reverse transcriptase (Invitrogen) with DNAse I (Ambion) treatment for 30 min. The one-tenth of the produced cDNA was amplified by PCR using Taq DNA polymerase (Invitrogen) and two reporter sequence-specific primers. The PCR products were fluorescently labeled by primer extension with 6-arboxyfluorescein (6-FAM) 5'-labeled reporter sequence-specific primer (2 min at 95 C, 20 s at 68 C and 10 min at 72 C) and these products were digested with 5U of HpaI (New England Biolabs) for 2h at 37 C. The fragments were purified using Qiaquick PCR columns (Qiagen), analyzed on an ABI 3130xL genetic analyzer (Applied Biosystems) with peak positions identified by using a set of X-rhodamine (ROX)-labeled MapMarker1000 molecular weight standards (BioVentures). The raw capillary electrophoresis data was processed using Attagraph software (Attagene).

Sequence of CCAAT/enhancer-binding protein beta (Homo sapiens) (P17676 whole entry, looked up): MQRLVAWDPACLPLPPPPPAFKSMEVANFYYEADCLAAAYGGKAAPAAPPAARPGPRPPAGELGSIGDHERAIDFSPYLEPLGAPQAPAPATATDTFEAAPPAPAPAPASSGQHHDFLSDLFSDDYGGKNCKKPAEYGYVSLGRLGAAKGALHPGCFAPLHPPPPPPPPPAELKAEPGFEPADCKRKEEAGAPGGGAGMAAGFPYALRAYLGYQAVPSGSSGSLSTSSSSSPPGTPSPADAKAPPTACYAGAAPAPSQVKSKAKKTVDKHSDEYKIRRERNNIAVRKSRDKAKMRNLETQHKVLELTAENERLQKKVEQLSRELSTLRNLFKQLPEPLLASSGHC

outcome, inactive:
Cc1ncc[nH]1
CC(C)(CO)[C@@H](O)C(=O)NCCC(=O)O
CCCCCCC(O)CCCCCCCCCCC(=O)O (stereo not given)
CN(C)C(=O)Nc1ccc(Oc2ccc(Cl)cc2)cc1
O=C(CS)OCCOC(=O)CS
C=C(C)[C@@H]1CC=C(C)C(=O)C1
CCCCCCCCCCCCCCN(CCO)CCO
C=C1C[C@]23C[C@@]1(O)CC[C@H]2[C@@]12C=C[C@H](O)[C@@](C)(C(=O)O1)[C@H]2[C@@H]3C(=O)O
COC(C)(C)CC(C)=O
C=C(C)C1CC=C(C)C(=O)C1 (stereo not given)
CC=CC=CCOC(=O)C(C)C
C=CC(C)C#N (stereo not given)
CSCCC=O
O=C(O)c1cc(C(=O)O)cc([N+](=O)[O-])c1
CCCN(CCC)S(=O)(=O)c1ccc(C(=O)O)cc1
C[C@H]1C[C@@H](O)CC(C)(C)C1
CCCC[O][Al]([O]CCCC)[O]CCCC
CC(CN=Cc1ccccc1O)N=Cc1ccccc1O (stereo not given)
C=CC(=O)OCCCC
OCCCCC(O)CO (stereo not given)
C=COCCOCCOC=C
C1CCCCC1
CC1C2CC(CC2C2CCCC(O)C2)C1(C)C (stereo not given)
OCCOCCN1CCN(C2=Nc3ccccc3Sc3ccccc32)CC1
Nc1ccn([C@H]2CS[C@@H](CO)O2)c(=O)n1
OCc1cccc(Oc2ccccc2)c1
C=C(C)[C@H]1CC=C(C)C(=O)C1
CCOC(=O)CC(C)O (stereo not given)
CS(=O)(=O)c1ccc(C2=C(c3ccccc3)C(=O)OC2)cc1
CC(=O)O[C@@H]1C[C@@H]2CC[C@@]1(C)C2(C)C
CCCCCCCCCCCCN1CCCCCC1=O
C=C(C)C(=O)OCCOC1CC2CC1C1C=CCC21 (stereo not given)
CC(=O)C(C)O (stereo not given)
Cc1ccc(C)o1
CCCCCCC(C)(C)S
Cc1ccc(S(N)(=O)=O)cc1
CCCCCCOCCOCCO

AC50, active:
Nc1ccc(N)c2c1C(=O)c1ccccc1C2=O 11.3 µM
COc1ccc(N=Nc2cc(C)c(N=Nc3ccc(S(=O)(=O)O)cc3)cc2OC)cc1 42.9 µM
CCC(C)c1cc([N+](=O)[O-])cc([N+](=O)[O-])c1OC(=O)OC(C)C (stereo not given) 49.1 µM
